Experimental data published in ChEMBL document CHEMBL3433997, “St. Jude Leishmania screening dataset” (2016).

These compounds were tested against Glucose transporter (Leishmania mexicana) (UniProt O61059) (assay: ST_JUDE_LEISH: Cytotoxicity at 2uM final concentration against transgenic Leishmania Mexicana promastigotes LmGT2 that are glucose transport deficient and complemented with the L. Mexicana glucose transporter 2. Activity is measured by DNA content using SYBR green in vitro).
Format: functional

| SMILES | inhibition [%] |
| --- | --- |
| CC(C)c1ccc(NC(=O)c2cccc(CN3CCCN(Cc4cccc(C#N)c4)CC3)c2)cc1 | 3.39 |
| CCCCC(CC)CN1C(=O)C(c2ccccc2)(c2ccccc2)N=C1N (stereo not given) | 2.42 |
| Cc1cc(=O)[nH]c(-n2nc(C)cc2NC(=O)C(c2ccccc2)c2ccccc2)n1 | 6.5 |
| CCOc1ccc2nc(N(CCCn3ccnc3)C(=O)C=Cc3cccs3)sc2c1 | -8.76 |
| O=C(NC1CCN(c2ccnc3cc(Cl)ccc23)C1)c1ccc(F)cc1F (stereo not given) | 2.89 |
| COc1ccc(S(=O)(=O)N2CCC(NS(=O)(=O)c3ccc(F)cc3)CC2)cc1 | 3.69 |
| Cc1cccc2nc(-c3cccc(-c4cccc(NC(=O)c5cnn6cccnc56)c4)c3)[nH]c12 | 1.19 |
| CC(O)C1CCCCN1C(=O)c1ccc(-c2ccc(-c3nc4cc(F)ccc4[nH]3)cc2)cc1 (stereo not given) | 3.6 |
| CC/N=C(/NCCCCCCN/C(=N/CC)NCc1ccccc1)NCc1ccccc1 | -2.09 |
| N#Cc1ccc2c(c1)CCN(CCC1CCC(NC(=O)/C=C/c3ccc4ccccc4c3)CC1)CC2 (stereo not given) | -1.14 |
| CCOc1ccc(-n2nc3c(Cl)nnc(-c4ccccc4)c3c2-c2ccccc2)cc1 | 0.01 |
| CNC(=O)c1ccccc1Nc1nc(Nc2ccc(CCN3CCN(C)CC3)cc2)ncc1Cl | 56 |
| O=C(Nc1cccc(-c2cccc(CN3CCCC3)c2)c1)c1cccc(Cl)c1 | 4.9 |
| Cc1cccc2nc(-c3cccc(-c4cccc(CNCc5ccc(S(C)(=O)=O)cc5)c4)c3)[nH]c12 | -0.24 |
| CCCNCc1ccc(-c2ccc(CN(CCOC)C(=O)c3ccccc3)cc2)nc1 | 1.11 |
| N#Cc1cccc(-c2cccc(C(=O)NC3CCC(CCN4CCc5ccc(C#N)cc5CC4)CC3)c2)c1 (stereo not given) | 11.2 |
| Clc1ccc2c(NCc3ccc4c(c3)OCO4)ccnc2c1 | 4.15 |
| CCCCCCCCc1c(C)nc(C)c(C#N)c1O | 5.78 |
| O=C(Nc1ccc(CN2CCN(S(=O)(=O)c3cccc(Cl)c3)CC2)cc1)c1cccs1 | 1.17 |
| COc1ccc(OCCCCON2C(=N)N=C(N)NC2(C)C)cc1 | 2.18 |

| SMILES | inhibition [%] |
| --- | --- |
| Cc1ccc(CCC(C)NCC(O)c2cccc(C(F)(F)F)c2)cc1 (stereo not given) | 0.17 |
| CC(C)(C)c1ccc(N2C(N)=NC(N)=NC2(C)C)cc1Cl | 5.67 |
| CCC(C)NC(=O)CN1CN(c2ccccc2)C2(CCN(C(=O)c3ccc(C(C)(C)C)cc3)CC2)C1=O (stereo not given) | 1.7 |
| c1ccc2sc(Sc3ncnc4sccc34)nc2c1 | 0.27 |
| Cc1cccc2nc(-c3ccc(-c4cccc(CN5CCN(CCN6CCOCC6)CC5)c4)s3)[nH]c12 | 0.64 |
| O=C(Cn1c(CCc2cccc(F)c2F)nc(=O)c2ccccc21)N(CCN1CCCCC1)Cc1ccc(-c2ccc(C(F)(F)F)cc2)cc1 | 4.32 |
| CN(C)Cc1cccc(-c2ccc(Nc3nccc(NCC(O)c4ccccc4)n3)cc2)c1 (stereo not given) | 3.53 |
| O=C(NCC1CCC(C(=O)NCCc2ccc(Cl)c(Cl)c2)CC1)c1ccc(O)c(-c2ccc(Cl)c(Cl)c2)c1 (stereo not given) | 1.89 |
| Cc1ccnc(Nc2nc(-c3ccccn3)cs2)c1 | -2.74 |
| O=C(Nc1ccc(F)cc1F)NC1CCN(c2ccnc3cc(Cl)ccc23)C1 (stereo not given) | 6.34 |
| O=[N+]([O-])c1cc(/C=N/Nc2nc3ccccc3[nH]2)ccc1O | 4.27 |
| N#Cc1ccc(-c2ccc(C(=O)NCCCCN3CCC(c4ccc5c(c4OCc4ccccn4)CCCC5)CC3)cc2)cc1 | 0.17 |
| CCOC(=O)c1cccc(NC(=O)Nc2cc(C)nc3ccccc23)c1 | 5.11 |
| CC=CC(=O)N1CCN(c2nccc(-c3ccc(C(C)(C)C)cc3)n2)CC1 | 7.85 |
| Cc1ccc(NS(=O)(=O)c2ccc(C(C)N3CCC(N4CCCCC4)CC3)cc2)cc1C (stereo not given) | 0.73 |
| c1cc(CNC2CCCC2)cc(-c2ccc(CNc3ccc4ncccc4c3)cc2)c1 | -2.51 |
| N#Cc1ccc(NC(=O)c2ccc(C(=O)NCCCCN3CCC(c4ccc5c(c4OCCOC4CCCCO4)CCCC5)CC3)cc2)cc1 (stereo not given) | 0.27 |
| CNC(=O)Cc1ccc(C(=O)Nc2cccc(-c3ccc(-c4nc5cccc(C)c5[nH]4)s3)c2)cc1 | 1.79 |
| CC(Cc1ccc(OCc2ccccc2)cc1)Nc1nc(O)c2ccccc2n1 (stereo not given) | 3.22 |
| CCCN(CCC)C(=O)c1cc(C(=O)N[C@@H](Cc2ccccc2)[C@H](O)CNC(C)(C)c2cccc(OC)c2)cc(N2CCCCS2(=O)=O)c1 | 2.14 |
